Inconclusive results are not listed. The source made the active and inactive calls. Calls come from the whole dose curve; as a rule, active = well fitted activation curve with a large enough effect in the repeat runs; inconclusive = weak or mixed curves, or effect the other way; inactive = no such curve, though single readings can be large or run the other way.
assay: qHTS assay to identify small molecule agonists of the estrogen related receptor signaling pathway with the pleiotropic PPARgamma coactivator (PGC) from Tox21 10K library (AID 1224842); details: PGC/ERR reporter cell line, luciferase ONE-Glo, 18 h; series mostly up to 92.4 µM; activation: at the top concentration; note: nearly all actives have a fitted effect of over 15% in size
Text: National Center for Advancing Translational Sciences [NCATS] NIH Chemical Genomics Center [NCGC] U.S. Environmental Protection Agency [EPA] National Institutes of Environmental Health Sciences [NIEHS] National Toxicology Program [NTP] Assay overview: Estrogen related receptors (ERRs), the first orphan nuclear receptors discovered, play an important role in the control of cellular energy metabolism. ERRs are required for high-energy production in response to the environmental challenges. The pleiotropic PPARgamma coactivator (PGC) is a major partner of ERR and a key regulator in energy homeostasis. Together they have been implicated in the etiology of metabolic disorders such as Type 2 diabetes and metabolic syndrome. ERR-alpha was also identified as an adverse marker for breast cancer progression; ERR-alpha-positive tumors have a poor prognosis. To screen and to identify environmental compounds that perturb the PGC/ERR signaling pathways could provide valuable information for potential therapeutic or preventive measures in the treatment of metabolic disease. For identifying PGC/ERR agonists, PGC/ERR cell line (provided by NTP) has been used to screen Tox21 10K library.
Assay Protocol Summary: The PGC/ERR cells were dispensed at 2,000 cells/5 ul/well in 1536-well white plates using a Multidrop dispenser. After the assay plates were incubated at a 37 C/5% CO2 incubator for 6 hours, 23 nL of compounds dissolved in DMSO, positive and negative controls or DMSO only was transferred to the assay plate by a pin tool. The plates were incubated at 37 C for 18 hours. 4 ul/well of One-Glo reagent was added into the assay plates using a Flying Reagent Dispenser. After 30-minute incubation at room temperature, the luminescence intensity in the plates was measured using a ViewLux plate reader.
% is set by controls: 0 for no effect and ±100 for the full control effect; potency is the fitted concentration of half-maximal effect.

| Structure (SMILES) | activation | Potency |
| --- | --- | --- |
| O=C(O)c1cc(=O)c2ccccc2o1 | 0.839% [at 42.5 µM] (inactive) |  |
| CCN(CCN)c1cccc(C)c1 |  | inactive |
| Cc1cccc2cccnc12 | 2.44% (inactive) |  |
| CCOC(=O)c1ccc(C2CCC(NC[C@H](O)COc3ccc(O)c(NS(C)(=O)=O)c3)CC2)cc1 (stereo not given in full) | -8.8% (inactive) |  |
| COC(=O)C1=C(C)NC(C)=C(C(=O)OCCN2CCN(C(c3ccccc3)c3ccccc3)CC2)C1c1cccc([N+](=O)[O-])c1 (stereo not given) | -20.5% [at 42.5 µM] (inactive) |  |
| Cc1cc(C(C)(C)C)c(O)c(C)c1Cn1c(=O)n(Cc2c(C)cc(C(C)(C)C)c(O)c2C)c(=O)n(Cc2c(C)cc(C(C)(C)C)c(O)c2C)c1=O | -9.3% (inactive) |  |
| O=C(O)O |  | 0.264 µM (active) |
| CCN(CC)C(=O)c1cc(S(=O)(=O)Cc2ccccc2)c(N2CCC(c3ccccc3)CC2)cc1N(CC)CCN(C)C | -33.2% [at 42.5 µM] (inactive) |  |
| C#C[C@]1(OC(C)=O)CC[C@H]2[C@@H]3CCC4=C/C(=N/O)CC[C@@H]4[C@H]3CC[C@@]21CC | -17.3% [at 42.5 µM] (inactive) |  |
| COc1c(C)c2c(c(O)c1C/C=C(\C)CCC(=O)OCCN1CCOCC1)C(=O)OC2 |  | 0.237 µM (active) |
| COc1ccc2c(c1)c(CC(=O)OC/C=C(\C)CC/C=C(\C)CCC=C(C)C)c(C)n2C(=O)c1ccc(Cl)cc1 | -4.99% [at 42.5 µM] (inactive) |  |
| O=C1CCCCCCCCCCCCCCCO1 | -0.0499% (inactive) |  |
| CCCCCCC1CCCC(=O)O1 (stereo not given) | -0.315% (inactive) |  |
| C1CCC(SSC2CCCCC2)CC1 | 1.31% (inactive) |  |
| O=C(Nc1ccc2c(O)c(N=Nc3ccc(N=Nc4ccc(S(=O)(=O)O)cc4)cc3)c(S(=O)(=O)O)cc2c1)c1ccccc1 | -17.6% (inactive) |  |
| Cc1cc(=O)oc2cc(O)cc(O)c12 | -12.6% (inactive) |  |
| O=C1C(c2[nH]c3ccc(S(=O)(=O)O)cc3c2O)=Nc2ccc(S(=O)(=O)O)cc21 | -11.5% (inactive) |  |
| CCCCCCCCCCCCCC[N+](C)(C)Cc1ccccc1 |  | inactive |
| Clc1sc(Cl)c(Cl)c1Cl | 5.15% (inactive) |  |
| Nc1cc(Cl)c(O)c(Cl)c1 | -9.17% (inactive) |  |

| Structure (SMILES) | activation | Potency |
| --- | --- | --- |
| Cc1ccc(C(=O)O)cc1 | -3.65% (inactive) |  |
| O=S(=O)(O)c1ccc(Nc2nc(Nc3ccc(/C=C/c4ccc(Nc5nc(Nc6ccc(S(=O)(=O)O)cc6)nc(N(CCO)CCO)n5)cc4S(=O)(=O)O)c(S(=O)(=O)O)c3)nc(N(CCO)CCO)n2)cc1 | 0.437% [at 42.5 µM] (inactive) |  |
| Cc1ccc(O)c(O)c1 |  | 13.3 µM (active) |
| CC[N+](CC)(CC)CCOc1ccc(/C=C/c2ccccc2)cc1 | -19.6% [at 42.5 µM] (inactive) |  |
| O=C(Oc1ccccc1)Oc1ccccc1 | -11.2% (inactive) |  |
| CC[N+](CC)(CC)CCOC(=O)C(C1CCCC1)C1CCCC1 | -10.5% [at 42.5 µM] (inactive) |  |
| CC(C)(c1cc(Br)c(OCC(Br)CBr)c(Br)c1)c1cc(Br)c(OCC(Br)CBr)c(Br)c1 (stereo not given) | 0.823% [at 42.5 µM] (inactive) |  |
| CCC(=O)C(=O)CC | -2.17% (inactive) |  |
| C=CC(C)(CCC=C(C)C)OC=O (stereo not given) | 1.59% (inactive) |  |
| O=C(c1ccc(O)c(O)c1)c1ccc(O)cc1O | -19.7% (inactive) |  |
| O=C(/C=C/c1ccccc1)OC/C=C/c1ccccc1 | 8.99% (inactive) |  |
| CC(C)(C)C1CCC(=O)CC1 | 0.186% (inactive) |  |
| COC(=O)c1ccccc1C | -0.553% (inactive) |  |
| CCCCCCOC(=O)C(C)CC (stereo not given) | 3.22% (inactive) |  |
| CCCCCCCC/C=C\CCCCCCCCN | 0.39% [at 42.5 µM] (inactive) |  |
| C#CC1(O)CC[C@H]2[C@@H]3CCC4=CCCC[C@@H]4[C@H]3CC[C@@]21C (stereo not given in full) |  | inactive |
| C=CC(=O)Nc1cc2c(Nc3ccc(F)c(Cl)c3)ncnc2cc1OCCCN1CCOCC1 |  | 3.76 µM (active) |
| CCCCCc1ccc(Cl)cc1 | -3.89% (inactive) |  |
| O=C(O)c1cc(O)c2ccccc2c1O | -20.3% (inactive) |  |
| CN(C)C(=O)COC(=O)Cc1ccc(OC(=O)c2ccc(N=C(N)N)cc2)cc1 | 4.29% [at 42.5 µM] (inactive) |  |

Reference: PubChem BioAssay (Tox21)
